Data on one compound can be found in PubChem BioAssay AID624429 (Broad Institute, 2012).

Results with a measured potency or affinity are listed apart. The source made the active and inactive calls.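 How the source made its calls: active means viability loss with a fitted half-maximal dose at or below twice the top valid dose, in every repeat test; inconclusive means repeat tests disagree, or a flat partial loss, or a poor fit; inactive means all tests inactive, including signal rising instead of falling.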

The test is described as follows: cytotoxicity in melanoma parental cells – cell-based, CellTiter-Glo, dry powder, set 6, MITF inhibitor project, dose response (AID 624429). (ATP-based viability assays read luminescence as a measure of living cells.)

For `NC1=C(NS(=O)(=O)c2ccc(Br)s2)C(=O)c2ccccc2C1=O`, the result was inactive.
